Data reported in PubChem BioAssay (NCI).
Compounds without any hit were thinned out: in the full panel of roughly 79,000, 15% have a hit. Rule as the data show it: active = growth inhibition above about 70%; inactive = the rest.

Tests used:
[1] = NCI Yeast Anticancer Drug Screen. Data for the rad50 strain (AID 155);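 also: 0% = growth of vehicle-only cultures of the same strain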; conditions: S. cerevisiae rad50 strain growth inhibition; at 50.0 µM; active compounds read high
Outline: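 Cells are treated with compound, grown, and their growth is then scored against vehicle-only cultures of the same repair-deficient yeast strain.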

[2] = NCI Yeast Anticancer Drug Screen. Data for the mec2-1 strain (AID 157); conditions: S. cerevisiae mec2-1 strain, at 50.0 µM, active compounds read high
Outline: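 Strain: mec2-1 (DNA repair/cell cycle alteration). Compound exposure, then growth measured; inhibition expressed relative to vehicle.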

[3] = NCI Yeast Anticancer Drug Screen. Data for the sgs1 mgt1 strain (AID 161);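 also: 0% = growth of cultures given vehicle only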; conditions: S. cerevisiae sgs1 mgt1 strain, at 50.0 µM, active compounds read high
Outline: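 Read-out: growth inhibition vs vehicle controls. Cells: mutant yeast strain deficient in DNA damage repair.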

[4] = NCI Yeast Anticancer Drug Screen. Data for the cln2 rad14 strain (AID 165);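 also: 0% = growth equal to vehicle treated cultures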; conditions: S. cerevisiae cln2 rad14 strain, at 50.0 µM, active compounds read high
Outline: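 Compounds are applied to the cln2 rad14 yeast strain, and growth is then compared with that of vehicle-treated cultures to give inhibition.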

[5] = NCI Yeast Anticancer Drug Screen. Data for the bub3 strain (AID 167); conditions: S. cerevisiae bub3 mutant strain, at 50.0 µM, active compounds read high
Outline: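 Part of a panel of yeast mutants defective in DNA damage repair or cell cycle regulation. Each strain is grown with compound, and inhibition is calculated relative to solvent-treated cultures.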

[6] = NCI Yeast Anticancer Drug Screen. Data for the mlh1 rad18 strain (AID 175); conditions: S. cerevisiae mlh1 rad18 strain growth inhibition; at 50.0 µM; active compounds read high
Outline: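 Read-out is yeast growth inhibition, calculated against vehicle-only controls. The compound was applied to a strain engineered with DNA damage repair alterations.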

Measured: growth inhibition

O=CCCn1[nH]c(=O)ccc1=O
inactive: [1] 2.4% | [2] -4.65% | [3] 15.9% | [4] 20.2% | [5] 25.1% | [6] 12.9%

CN(c1ccc(Cl)cc1)S(=O)(=O)c1ccc([N+](=O)[O-])cc1
inactive: [1] -13.2% | [2] -23.5% | [3] 23.4% | [4] 32.4% | [5] 38% | [6] -5.9%

CC(C)c1ccc2c(c1)CCC1C2(C)CCCC1(C)C(O)c1ccccc1 (stereo unspecified)
inactive: [1] 9.45% | [2] -6.65% | [3] 8.6% | [4] -17.1% | [5] 8.05% | [6] 32.1%

CCCCCCCCSc1nc(Nc2cc(C(C)(C)C)c(O)c(C(C)(C)C)c2)nc(SCCCCCCCC)n1
inactive: [1] 41.6% | [2] 1.95% | [3] 13.1% | [4] 34.1% | [5] -0.9% | [6] 28.4%

CC(=O)NC(Cc1ccc(O)cc1)C(=O)O (stereo unspecified)
inactive: [1] 10.8% | [2] 5.25% | [3] -3.4% | [4] -19.4% | [5] -9.05% | [6] -3.45%

CC(=O)OC1C(C(O)CO)OC2OC(C)(C)OC21 (stereo unspecified)
inactive: [1] -10.9% | [2] -14.1% | [3] -14% | [4] -58.8% | [5] -59.5% | [6] -6.25%

CC(C)(CO)NO
inactive: [1] -13.7% | [2] -6.9% | [3] 3.05% | [4] -0.4% | [5] -14.3% | [6] -5.7%

CCCCC1C/C=C/C=C/C=C/C=C/C(OC2OC(C)C(O)C(N)C2O)CC2OC(O)(CC(O)CC3OC3/C=C/C(=O)O1)CC(O)C2C(=O)O (stereo unspecified)
inactive: [1] 30.6% | [2] 9.5% | [3] 2.75% | [4] 17.6% | [5] -1.7% | [6] 11.2%

N#Cc1ccc(NC(=O)C(CC(=O)OCc2ccccc2)NC(=O)OCc2ccccc2)cc1 (stereo unspecified)
inactive: [1] -2.75% | [2] 4.65% | [3] 3.85% | [4] 7.3% | [5] 50.8% | [6] -8.05%

C[N+]1(C)CC2CCC1C2 (stereo unspecified)
inactive: [1] 1.1% | [2] 16.1% | [3] 17.6% | [4] -27.8% | [5] -9.05% | [6] -7.1%

CSc1nc(NC2OC(CO)C(O)C(O)C2O)c(C=O)c(=O)n1C (stereo unspecified)
inactive: [1] 10% | [2] -0.8% | [3] 10.3% | [4] 4% | [5] 2.45% | [6] 7.75%

Cc1cc(C)c(C(CC(=O)O)C(CC(=O)O)c2c(C)cc(C)cc2C)c(C)c1 (stereo unspecified)
inactive: [1] -0.25% | [2] 1.5% | [3] -16.6% | [4] -21.4% | [5] -6.85% | [6] 32.4%

CCOc1c(N=Nc2ccccc2)c(C)nn1C(N)=S
inactive: [1] -55.9% | [2] -24.6% | [3] 9.95% | [4] -40.9% | [5] 0.4% | [6] 3.4%

NC(=O)N/N=C\CC(O)(C(F)(F)Cl)C(F)(F)Cl
inactive: [1] -33.9% | [2] -29.2% | [3] -15.6% | [4] -1.5% | [5] 3.2% | [6] -3.1%

C=CNC(=S)n1nc(-c2ccccc2NC(=O)C(F)(F)F)c(=O)n(C(=S)NC=C)c1=S
inactive: [1] 31.4% | [2] 38.5% | [3] 30.4% | [4] -0.55% | [5] -9.1% | [6] 24.9%

O=C1c2ccccc2C2NCCCN12 (stereo unspecified)
inactive: [1] -2.55% | [2] -12.3% | [3] -0.4% | [4] -5.65% | [5] -3.55% | [6] 0.9%

N#Cc1cnsc1
inactive: [1] -4.15% | [2] 2.65% | [3] 4.75% | [4] 3.55% | [5] 12.4% | [6] -26.8%

COc1cc2ccc3c(c2cc1OC)CCc1cn[nH]c1-3
inactive: [1] 2.05% | [2] 3.4% | [3] 8% | [4] 27.4% | [5] 11.8% | [6] 9.45%

CC(=O)OC/C=C(C)/C=C/C=C(C)/C=C/C1=C(C)CCCC1(C)C
inactive: [1] -15.4% | [2] -34% | [3] -20.3% | [4] -2.25% | [5] 12.5% | [6] -55%

O=C1/C(=C/c2ccccc2)CN(C(=O)Oc2ccccc2)C/C1=C\c1ccccc1
inactive: [1] -21% | [2] -15.2% | [3] -12.9% | [4] 10.3% | [5] -7.05% | [6] -13.8%

COc1cc(C2=C3C(=O)OCC3Cc3ccccc32)ccc1OCc1ccccc1 (stereo unspecified)
inactive: [1] 18.9% | [2] -0.5% | [3] 7.5% | [4] 5.55% | [5] 11.1% | [6] 29.6%
